In all, about 1,200 compounds went through this assay and about 360 (30%) were called active. How the calls were made is not given here. These entries were drawn from the full list. Results with a measured potency or affinity are listed apart.

The nature of the test: antibacterial activity by ATP level – BacTiter-Glo luminescence, cherry-picked samples, counter-screen, dose response (AID 504843).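 Further: growth measured after 8 h incubation at 30 °C.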 As to conditions: bacterial growth; series mostly up to 15 µM. On the technique in general: Counterscreens check selectivity or assay interference.
Consider `Cc1nc2ccccn2c1/C(O)=C1\C(=O)C(=O)N(CCN(C)C)C1c1ccco1` (stereo unspecified), for which the outcome was inactive.

`CCN(C[C@H]1N[C@@](Cc2ccccc2)(C(=O)OC)[C@H]2C(=O)N(C)C(=O)[C@@H]12)C(C)=O`: the call was inactive.

Take `CCOCCOc1nc2c(c(=O)n(C)c(=O)n2C)n1Cc1ccc(C)cc1`: the molecule was classed as inactive.

Regarding `CCc1cccc2c1NC(=O)C2(O)N1CCCC(C)C1` (stereo unspecified), the outcome was inactive.

As for `CCOC(=O)c1ccccc1NC(=S)N1CC(C)CC(C)C1` (stereo unspecified), the outcome was inactive.

As for `COc1ccc(/C=C/C(=O)Nc2ccccc2C(=O)O)cc1OC`, the molecule was classed as inactive.

On to `CC1(C)CC(=O)c2cc3c(nc2C1)CC(C)(C)CC3=O`, for which the outcome was inactive.

Regarding `CC(C)NC(=O)CN1CCN(C(=O)c2ccc3oc(CCCc4ccccc4)nc3c2)CC1`, the molecule was classed as inactive.

As for `Cc1nn(C)c(C)c1S(=O)(=O)N(CC(=O)NCCCN1CCC(C)CC1)c1ccc(C(C)C)cc1`, the outcome was inactive.

As for `O=C(CSc1ncnc2ccccc12)NCc1ccco1`, the molecule was classed as inactive.

With `O=C(CN(Cc1ccccc1Cl)C(=O)CNS(=O)(=O)c1ccc(F)cc1)NCC1CCCO1` (stereo unspecified), the molecule was called inactive.

Consider `COc1ccccc1N1CCN(C(=O)CSc2nnc(NC(=O)C(C)C)s2)CC1`, for which the molecule was called inactive.

Turning to `Cc1ccc(Cn2c(=O)oc3ccccc32)cc1`, the molecule was classed as inactive.

As to `Cc1cccc(NC(=S)N/N=C/c2c[nH]c3ccccc23)c1`, the molecule was classed as inactive.

For `CC1CCCN(C(=O)c2nn(C)c3c2CSc2ccccc2-3)C1` (stereo unspecified), the molecule was called inactive.

In the case of `O=C(NCCNC(=O)c1ccccc1F)c1ccccn1`, the result was inactive.

As for `CCCC(=O)NC1=C(C#N)C2(CCCC2)Cc2ccccc21`, the outcome was inactive.

For the molecule `COc1ccccc1NC(=S)NC1CC2CCC1C2` (stereo unspecified), the result was inactive.

Regarding `COc1ccccc1NC(=O)NCCCCc1ccccc1`, the molecule was classed as inactive.

Consider `Cc1cc(C)n2nc(SCC(=O)N3CCN(c4ccccc4)CC3)nc2n1`, for which the molecule was classed as inactive.

As for `O=C(CN1CCN(c2ccccc2)CC1)N1N=CCC1c1ccccc1` (stereo unspecified), the result was inactive.

Turning to `CCCSc1nnc(CNS(=O)(=O)c2ccc(C)cc2)n1C`, the result was inactive.

Turning to `COC(=O)[C@H](CC(C)C)N(Cc1ccccc1)S(=O)(=O)N(Cc1ccccc1)[C@@H](CC(C)C)C(=O)OC`, the call was inactive.

For the molecule `CCN(CC)S(=O)(=O)c1ccc(OC)c(NC(=O)c2ccc(=O)[nH]c2)c1`, the molecule was called inactive.

`Nc1cc(S(=O)(=O)C(F)(F)F)ccc1C(=O)O`: the molecule was called inactive.

On to `N#Cc1cccc(Nc2c3c(nc4ccccc24)CCCC3)c1`, for which the result was inactive.

On to `CC(=O)c1ccccc1OCC(O)CN1CCN(C(c2ccccc2)c2ccccc2)CC1` (stereo unspecified), for which the result was inactive.

With `O=C1c2cccc3cccc(c23)C(=O)N1CC1CCN(CC(O)COc2ccc3ccccc3c2)CC1` (stereo unspecified), the outcome was inactive.

Regarding `Cc1cc(C)c(C#N)c(SCS(=O)c2ccc(C(C)(C)C)cc2)n1` (stereo unspecified), the outcome was inactive.

`C#CCNC(=O)C1=C[C@H](c2csc3ccccc23)[C@@H](CCCO)[C@H](OCC)O1`: the outcome was inactive.

`CN(C/C=C/c1ccccc1[N+](=O)[O-])Cc1ccccc1`: the result was inactive.

With `O=S(=O)(c1cc(Cl)cc(Cl)c1O)N1CCC2(CC1)OCCO2`, the result was inactive.

As to `Cc1cccn2c(=O)c3cc(S(=O)(=O)c4ccccc4)c(=N)n(Cc4ccco4)c3nc12`, the call was inactive.

Turning to `O=C(O)[C@@H](c1ccccc1)N1Cc2ccccc2C1=O`, the result was inactive.

For the molecule `CC1CC(=O)N(c2ccc(Br)cc2)C(=O)C1`, the molecule was classed as inactive.

For the molecule `COc1ccc(OCc2nnc(SCC(=O)N3C(C)CCCC3C)o2)cc1` (stereo unspecified), the molecule was called inactive.

Regarding `CC(C)(C)c1cc(NS(=O)(=O)c2ccc3c(c2)OCCO3)on1`, the outcome was inactive.

Take `Cc1cc(NC(=O)c2ccc([N+](=O)[O-])cc2)n(C)n1`: the outcome was inactive.

For `O=C(COc1ccc([N+](=O)[O-])cc1)Nc1cccc2nsnc12`, the molecule was called inactive.

Consider `COc1ccc2nc(SCC(=O)Nc3cc(OC)c(OC)cc3C(=O)O)c(C)cc2c1`, for which the result was inactive.

As to `O=C(Nc1ccc(S(=O)(=O)Nc2ncccn2)cc1)c1cncc(Br)c1`, the outcome was inactive.

For the molecule `Cc1ccc(S(=O)(=O)CCNC(=O)Cc2ccc(Cl)cc2)cc1`, the outcome was inactive.

Turning to `O=C(COC(=O)C12CC3CC(CC(Br)(C3)C1)C2)Nc1cccnc1Cl`, the outcome was inactive.

For `Cc1ccnc(SCCn2c(N3CC(C)CC(C)C3)nc3c2c(=O)n(C)c(=O)n3C)n1` (stereo unspecified), the result was inactive.

Take `Cc1cc(N2C(=O)c3ccc(C(=O)Nc4ccc(O)cc4C(=O)O)cc3C2=O)no1`: the outcome was inactive.

For the molecule `O=C(N/N=C/C1=C(N2CCOCC2)C(=C\c2ccccc2)/CC1)Nc1ccccc1`, the molecule was classed as inactive.

With `COc1cccc(C2C(C(=O)OC(C)C)=C(C)Nc3ncnn32)c1` (stereo unspecified), the molecule was called inactive.

`Cc1csc(NC(=O)c2c(-c3c(Cl)cccc3Cl)noc2C)n1`: the outcome was inactive.

Consider `COc1ccc(Nc2nc3ccccc3nc2-n2nc(C)cc2C)cc1`, for which the molecule was called inactive.

Turning to `COc1cc(OC)c2c(C)cc(=O)oc2c1`, the result was inactive.

Turning to `COc1cccc(-n2c(SCc3ccccn3)nc3c(c2=O)SCC3)c1`, the outcome was inactive.

For `COc1ccc(NC(=O)c2ccccc2[N+](=O)[O-])cc1OC`, the call was inactive.

Take `CCN(CC)CCCn1c(C)cc2c(c1=O)C(c1cccc(Cl)c1)C(C#N)=C(N)O2` (stereo unspecified): the outcome was inactive.

Regarding `O=C(CSc1ncccn1)N/N=C/c1cccs1`, the molecule was called inactive.

With `Cc1ccnc(SCC(=O)c2cccs2)n1`, the call was inactive.

Consider `COc1cc(NC2c3ccccc3C(=O)N2Cc2ccc3c(c2)OCO3)cc(OC)c1OC` (stereo unspecified), for which the molecule was called inactive.

`COc1ccccc1N1CCN(CC(=O)Nc2ccc3c(c2)OCCO3)CC1`: the outcome was inactive.

Turning to `COc1ccc(C(=O)NC(C(=O)NCc2ccccn2)C(C)C)cc1` (stereo unspecified), the call was inactive.

Consider `COc1cccc(C(=O)NCCS(=O)(=O)NCc2ccccn2)c1`, for which the molecule was called inactive.

Take `Cc1nn2c(SCC(=O)c3cccs3)cc(C(C)(C)C)nc2c1-c1ccccc1`: the molecule was called inactive.

Turning to `O=c1[nH]c(-c2ccccn2)nc2ccccc12`, the result was inactive.

As to `CC1=NCC(C)c2c1[nH]c1ccccc21` (stereo unspecified), the call was inactive.

For the molecule `COC(=O)c1sccc1NC(=O)c1ccc2c(c1)OCO2`, the result was inactive.

As to `O=C(CNC(=O)c1ccccc1)NC1(C(=O)NC2CCCC2)CCCCC1`, the molecule was called inactive.

For the molecule `COc1ccc(Cl)cc1C(=O)NCCN(C)C`, the molecule was classed as inactive.

Consider `CCCCN1C(=O)C(CC(=O)NCC)SC1=Nc1ccccc1` (stereo unspecified), for which the result was inactive.

With `C=C1CSc2nc(=O)c3c4c(sc3n21)CCCC4`, the molecule was classed as inactive.

Take `COc1ccc(CCNC(=O)CN2CCOc3ccccc32)cc1OC`: the call was inactive.

Consider `COC(c1ccccc1)c1nnc(CCC(=O)N(C)C(C2CC2)C2CC2)o1` (stereo unspecified), for which the call was inactive.

On to `O=C(CCNC(=O)C1CCN(S(=O)(=O)c2ccc(F)cc2)CC1)Nc1nccs1`, for which the call was inactive.

For `O=C(Nc1ccccc1F)C1CCN(C(=O)Cc2ccccc2)CC1`, the molecule was called inactive.

Values taken from PubChem BioAssay AID504843 (Broad Institute, 2011).
